# Laboratory results published in PubChem BioAssay (NCI).
# About 79,000 compounds went through this panel and 15% of them were active in at least one assay; those are over-represented in the sample as a whole. A number with no mark means an inactive call. Activity calls are given as the source filed them. Cut-off read from the data, not from the text of the source: active = growth inhibition above about 70%; inactive = the rest.
# Experiments:
# [1] = NCI Yeast Anticancer Drug Screen. Data for the rad52 strain (AID 147);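 note: 0% = growth of vehicle-treated control cultures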; conditions: S. cerevisiae rad52 mutant growth inhibition, hits give high values
# Procedure, shortened: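 Read-out: growth inhibition versus vehicle-treated controls. Cells were a DNA repair-deficient yeast strain treated with compounds.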
# [2] = NCI Yeast Anticancer Drug Screen. Data for the wt1 strain (AID 149);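 note: 0% = growth of vehicle-treated wt1 cultures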; conditions: S. cerevisiae wt1 strain (SPY 50644) growth inhibition, hits give high values
# Procedure, shortened: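 Yeast wt1 strain exposed to compounds; growth inhibition measured relative to vehicle-treated controls.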
# [3] = NCI Yeast Anticancer Drug Screen. Data for the rad50EPP+ strain (AID 151);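 note: 0% = growth of vehicle-treated control cultures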; conditions: S. cerevisiae rad50 mutant strain, hits give high values
# Procedure, shortened: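 Growth inhibition read against vehicle controls in rad50EPP+ yeast, a strain altered in DNA damage repair, after compound exposure.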
# [4] = NCI Yeast Anticancer Drug Screen. Data for the rad50 strain (AID 155);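 note: 0% = growth of vehicle-only cultures of the same strain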; conditions: S. cerevisiae rad50 strain growth inhibition, hits give high values
# Procedure, shortened: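 Yeast carrying a defined DNA repair defect were exposed to test compounds, and growth was compared with vehicle-treated controls to give percent inhibition.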
# [5] = NCI Yeast Anticancer Drug Screen. Data for the mec2-1 strain (AID 157); conditions: S. cerevisiae mec2-1 strain, hits give high values
# Procedure, shortened: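 Yeast mec2-1 mutant treated with compound. Readout: growth inhibition vs vehicle controls.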
# [6] = NCI Yeast Anticancer Drug Screen. Data for the rad14 strain (AID 159);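 note: 0% = growth of vehicle-treated control cultures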; conditions: S. cerevisiae rad14 strain growth inhibition, hits give high values
# Procedure, shortened: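 Yeast cells carrying a defined DNA-repair defect were exposed to compounds, and growth inhibition was calculated relative to vehicle-treated control cultures.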
# [7] = NCI Yeast Anticancer Drug Screen. Data for the sgs1 mgt1 strain (AID 161);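 note: 0% = growth of cultures given vehicle only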; conditions: S. cerevisiae sgs1 mgt1 strain, hits give high values
# Procedure, shortened: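 Genetically altered yeast, compound exposure, growth inhibition relative to vehicle.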
# [8] = NCI Yeast Anticancer Drug Screen. Data for the CLN2oe strain (AID 163);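 note: 0% = growth of vehicle-only control cultures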; conditions: S. cerevisiae CLN2oe strain, hits give high values
# Procedure, shortened: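 Read-out: yeast growth inhibition, expressed relative to vehicle-only controls. The strain bears an engineered cell-cycle alteration.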
# [9] = NCI Yeast Anticancer Drug Screen. Data for the cln2 rad14 strain (AID 165);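 note: 0% = growth equal to vehicle treated cultures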; conditions: S. cerevisiae cln2 rad14 strain, hits give high values
# Procedure, shortened: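 cln2 rad14 yeast strain; compound exposure; growth inhibition read vs vehicle controls.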
# [10] = NCI Yeast Anticancer Drug Screen. Data for the bub3 strain (AID 167); conditions: S. cerevisiae bub3 mutant strain, hits give high values
# Procedure, shortened: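 Compounds were applied to a genetically altered yeast strain carrying a cell-cycle control defect. Growth inhibition was scored against vehicle-treated controls.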
# [11] = NCI Yeast Anticancer Drug Screen. Data for the wt2 strain (AID 169);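 note: 0% = growth of vehicle-treated yeast cultures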; conditions: S. cerevisiae wt2 strain growth inhibition, hits give high values
# Procedure, shortened: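 Read-out: growth inhibition versus vehicle-treated control cultures after compound exposure of the yeast strain.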
# [12] = NCI Yeast Anticancer Drug Screen. Data for the mlh1 strain (AID 171);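 note: 0% = growth of vehicle-treated control cultures of the same strain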; conditions: S. cerevisiae mlh1 strain growth inhibition, hits give high values
# Procedure, shortened: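 Read-out: growth inhibition versus vehicle controls. Strain: engineered yeast with a defined DNA repair or cell cycle defect, compound-treated.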
# [13] = NCI Yeast Anticancer Drug Screen. Data for the sgs1 strain (AID 173);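 note: 0% = growth of vehicle-only control cultures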; conditions: S. cerevisiae sgs1 mutant, hits give high values
# Procedure, shortened: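 Read-out: yeast growth inhibition relative to vehicle controls, following compound exposure of a strain with a defined DNA repair/cell cycle alteration.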
# [14] = NCI Yeast Anticancer Drug Screen. Data for the mlh1 rad18 strain (AID 175); conditions: S. cerevisiae mlh1 rad18 strain growth inhibition, hits give high values
# Procedure, shortened: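 Yeast w/ defined DNA-repair lesions; compound exposure; growth vs vehicle controls → % inhibition.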
# [15] = NCI Yeast Anticancer Drug Screen. Data for the rad18 strain (AID 177); conditions: S. cerevisiae rad18 mutant growth inhibition, hits give high values
# Procedure, shortened: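 Readout: growth inhibition vs vehicle controls. Cells: genetically altered yeast strain, DNA repair defect.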
# [16] = at 5.0 µM (retest, dose inferred, filed as 0.5)
# [17] = at 50.0 µM (retest, dose inferred, filed as 5.0)
structure (smiles),measurement,setting,value
O=C(/C=C/c1ccsc1)c1cccs1,growth inhibition,[1]; at 1.2 µM,-16%
same,growth inhibition,[1]; at 3.7 µM,-18%
same,growth inhibition,[1]; at 11.0 µM,-9%
same,growth inhibition,[1]; at 33.0 µM,-12%
same,growth inhibition,[1]; at 100.0 µM,82% (active)
same,growth inhibition,[2]; at 1.2 µM,-33%
same,growth inhibition,[2]; at 3.7 µM,-41%
same,growth inhibition,[2]; at 11.0 µM,-35%
same,growth inhibition,[2]; at 33.0 µM,-35%
same,growth inhibition,[2]; at 100.0 µM,17%
same,growth inhibition,[3]; at 1.2 µM,5%
same,growth inhibition,[3]; at 3.7 µM,11%
same,growth inhibition,[3]; at 11.0 µM,21%
same,growth inhibition,[3]; at 33.0 µM,54%
same,growth inhibition,[3]; at 100.0 µM,95% (active)
same,growth inhibition,[4]; at 1.2 µM,21%
same,growth inhibition,[4]; at 3.7 µM,19%
same,growth inhibition,[4]; [16],-15%
same,growth inhibition,[4]; at 11.0 µM,22%
same,growth inhibition,[4]; at 33.0 µM,27%
same,growth inhibition,[4]; [17],11%
same,growth inhibition,[4]; at 50.0 µM,46.6%
same,growth inhibition,[4]; at 100.0 µM,92% (active)
same,growth inhibition,[5]; at 1.2 µM,-3%
same,growth inhibition,[5]; at 3.7 µM,-7%
same,growth inhibition,[5]; [16],4%
same,growth inhibition,[5]; at 11.0 µM,-2%
same,growth inhibition,[5]; at 33.0 µM,8%
same,growth inhibition,[5]; [17],11%
same,growth inhibition,[5]; at 50.0 µM,19.9%
same,growth inhibition,[5]; at 100.0 µM,98% (active)
same,growth inhibition,[6]; at 1.2 µM,3%
same,growth inhibition,[6]; at 3.7 µM,0%
same,growth inhibition,[6]; at 11.0 µM,-8%
same,growth inhibition,[6]; at 33.0 µM,9%
same,growth inhibition,[6]; at 100.0 µM,87% (active)
same,growth inhibition,[7]; [16],-1%
same,growth inhibition,[7]; [17],33%
same,growth inhibition,[7]; at 50.0 µM,66.6%
same,growth inhibition,[8]; at 1.2 µM,4%
same,growth inhibition,[8]; at 3.7 µM,14%
same,growth inhibition,[8]; at 11.0 µM,3%
same,growth inhibition,[8]; at 33.0 µM,5%
same,growth inhibition,[8]; at 100.0 µM,84% (active)
same,growth inhibition,[9]; [16],37%
same,growth inhibition,[9]; [17],42%
same,growth inhibition,[9]; at 50.0 µM,4.55%
same,growth inhibition,[10]; at 1.2 µM,1%
same,growth inhibition,[10]; at 3.7 µM,28%
same,growth inhibition,[10]; [16],-11%
same,growth inhibition,[10]; at 11.0 µM,11%
same,growth inhibition,[10]; at 33.0 µM,23%
same,growth inhibition,[10]; [17],66%
same,growth inhibition,[10]; at 50.0 µM,15.2%
same,growth inhibition,[10]; at 100.0 µM,97% (active)
same,growth inhibition,[11]; at 1.2 µM,-24%
same,growth inhibition,[11]; at 3.7 µM,-36%
same,growth inhibition,[11]; at 11.0 µM,-31%
same,growth inhibition,[11]; at 33.0 µM,-29%
same,growth inhibition,[11]; at 100.0 µM,85% (active)
same,growth inhibition,[12]; at 1.2 µM,6%
same,growth inhibition,[12]; at 3.7 µM,3%
same,growth inhibition,[12]; at 11.0 µM,-8%
same,growth inhibition,[12]; at 33.0 µM,25%
same,growth inhibition,[12]; at 100.0 µM,96% (active)
same,growth inhibition,[13]; at 1.2 µM,-15%
same,growth inhibition,[13]; at 3.7 µM,-23%
same,growth inhibition,[13]; at 11.0 µM,-24%
same,growth inhibition,[13]; at 33.0 µM,-17%
same,growth inhibition,[13]; at 100.0 µM,83% (active)
same,growth inhibition,[14]; [16],-9%
same,growth inhibition,[14]; [17],69%
same,growth inhibition,[14]; at 50.0 µM,44.6%
same,growth inhibition,[15]; at 1.2 µM,-3%
same,growth inhibition,[15]; at 3.7 µM,-5%
same,growth inhibition,[15]; at 11.0 µM,-12%
same,growth inhibition,[15]; at 33.0 µM,-6%
same,growth inhibition,[15]; at 100.0 µM,84% (active)
